In PubChem BioAssay (NCI):
The panel holds about 79,000 compounds, 15% with a hit somewhere; the sample as a whole holds those more often. The source made the active and inactive calls. Rule as the data show it: active = growth inhibition above about 70%; inactive = the rest.

Tests used:
[1] = NCI Yeast Anticancer Drug Screen. Data for the rad52 strain (AID 147);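 also: 0% = growth of vehicle-treated control cultures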; conditions: S. cerevisiae rad52 mutant growth inhibition, hits give high values
Procedure, shortened: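 Read-out: growth inhibition versus vehicle-treated controls. Cells were a DNA repair-deficient yeast strain treated with compounds.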

[2] = NCI Yeast Anticancer Drug Screen. Data for the wt1 strain (AID 149);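 also: 0% = growth of vehicle-treated wt1 cultures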; conditions: S. cerevisiae wt1 strain (SPY 50644) growth inhibition, hits give high values
Procedure, shortened: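 Readout: yeast growth inhibition, normalised to vehicle controls, in the wt1 strain exposed to test compounds.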

[3] = NCI Yeast Anticancer Drug Screen. Data for the rad50EPP+ strain (AID 151);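 also: 0% = growth of vehicle-treated control cultures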; conditions: S. cerevisiae rad50 mutant strain, hits give high values
Procedure, shortened: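 Growth inhibition read against vehicle controls in rad50EPP+ yeast, a strain altered in DNA damage repair, after compound exposure.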

[4] = NCI Yeast Anticancer Drug Screen. Data for the mgt1 strain (AID 153); conditions: S. cerevisiae mgt1 mutant growth inhibition, hits give high values
Procedure, shortened: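 mgt1 yeast grown with test compound; read-out is growth inhibition versus vehicle-treated cultures.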

[5] = NCI Yeast Anticancer Drug Screen. Data for the rad50 strain (AID 155);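 also: 0% = growth of vehicle-only cultures of the same strain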; conditions: S. cerevisiae rad50 strain growth inhibition, hits give high values
Procedure, shortened: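 Compounds were tested on a yeast strain with an engineered DNA damage repair alteration; the reported value is growth inhibition normalised to vehicle treatment.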

[6] = NCI Yeast Anticancer Drug Screen. Data for the mec2-1 strain (AID 157); conditions: S. cerevisiae mec2-1 strain, hits give high values
Procedure, shortened: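 Yeast mec2-1 mutant treated with compound. Readout: growth inhibition vs vehicle controls.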

[7] = NCI Yeast Anticancer Drug Screen. Data for the rad14 strain (AID 159);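 also: 0% = growth of vehicle-treated control cultures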; conditions: S. cerevisiae rad14 strain growth inhibition, hits give high values
Procedure, shortened: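 Compound-treated yeast with a defined DNA-repair lesion; growth inhibition normalised to vehicle-treated cultures.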

[8] = NCI Yeast Anticancer Drug Screen. Data for the sgs1 mgt1 strain (AID 161);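 also: 0% = growth of cultures given vehicle only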; conditions: S. cerevisiae sgs1 mgt1 strain, hits give high values
Procedure, shortened: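 Mutant yeast exposed to compound; growth scored against vehicle-only wells.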

[9] = NCI Yeast Anticancer Drug Screen. Data for the CLN2oe strain (AID 163);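 also: 0% = growth of vehicle-only control cultures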; conditions: S. cerevisiae CLN2oe strain, hits give high values
Procedure, shortened: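 Read-out: yeast growth inhibition, expressed relative to vehicle-only controls. The strain bears an engineered cell-cycle alteration.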

[10] = NCI Yeast Anticancer Drug Screen. Data for the cln2 rad14 strain (AID 165);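 also: 0% = growth equal to vehicle treated cultures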; conditions: S. cerevisiae cln2 rad14 strain, hits give high values
Procedure, shortened: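 cln2 rad14 yeast strain; compound exposure; growth inhibition read vs vehicle controls.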

[11] = NCI Yeast Anticancer Drug Screen. Data for the bub3 strain (AID 167); conditions: S. cerevisiae bub3 mutant strain, hits give high values
Procedure, shortened: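 Growth of a checkpoint-deficient yeast mutant is measured after compound exposure. Values represent inhibition relative to vehicle.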

[12] = NCI Yeast Anticancer Drug Screen. Data for the wt2 strain (AID 169);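 also: 0% = growth of vehicle-treated yeast cultures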; conditions: S. cerevisiae wt2 strain growth inhibition, hits give high values
Procedure, shortened: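 Read-out: growth inhibition versus vehicle-treated control cultures after compound exposure of the yeast strain.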

[13] = NCI Yeast Anticancer Drug Screen. Data for the mlh1 strain (AID 171);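 also: 0% = growth of vehicle-treated control cultures of the same strain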; conditions: S. cerevisiae mlh1 strain growth inhibition, hits give high values
Procedure, shortened: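 Read-out: growth inhibition versus vehicle controls. Strain: engineered yeast with a defined DNA repair or cell cycle defect, compound-treated.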

[14] = NCI Yeast Anticancer Drug Screen. Data for the sgs1 strain (AID 173);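 also: 0% = growth of vehicle-only control cultures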; conditions: S. cerevisiae sgs1 mutant, hits give high values
Procedure, shortened: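 Read-out: yeast growth inhibition relative to vehicle controls, following compound exposure of a strain with a defined DNA repair/cell cycle alteration.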

[15] = NCI Yeast Anticancer Drug Screen. Data for the mlh1 rad18 strain (AID 175); conditions: S. cerevisiae mlh1 rad18 strain growth inhibition, hits give high values
Procedure, shortened: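 Yeast w/ defined DNA-repair lesions; compound exposure; growth vs vehicle controls → % inhibition.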

[16] = NCI Yeast Anticancer Drug Screen. Data for the rad18 strain (AID 177); conditions: S. cerevisiae rad18 mutant growth inhibition, hits give high values
Procedure, shortened: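 Readout: growth inhibition vs vehicle controls. Cells: genetically altered yeast strain, DNA repair defect.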

[17] = at 5.0 µM (retest, dose inferred, filed as 0.5)
[18] = at 50.0 µM (retest, dose inferred, filed as 5.0)

Measured: growth inhibition

CC1(c2ccccc2)O[C@@H]2C[C@H]3[C@@H]4CCC5=CC(=O)C=C[C@]5(C)[C@@]4(F)[C@@H](O)C[C@]3(C)[C@]2(C(=O)CO)O1 (stereo partly specified)
inactive: [1]; at 1.2 µM -3% | [1]; at 3.7 µM -2% | [1]; at 11.0 µM 6% | [1]; at 33.0 µM 62% | [2]; at 1.2 µM 0% | [2]; at 3.7 µM 6% | [2]; at 11.0 µM 3% | [2]; at 33.0 µM 24% | [3]; at 1.2 µM 3% | [3]; at 3.7 µM 3% | [3]; at 11.0 µM 7% | [3]; at 33.0 µM 11% | [3]; at 100.0 µM 23% | [4]; at 1.2 µM -2% | [4]; at 3.7 µM -5% | [4]; at 11.0 µM -5% | [4]; at 33.0 µM 53% | [5]; at 1.2 µM -2% | [5]; at 3.7 µM 0% | [5]; [17] 15% | [5]; at 11.0 µM 6% | [5]; at 33.0 µM 51% | [5]; [18] 35% | [6]; at 1.2 µM 3% | [6]; at 3.7 µM 5% | [6]; [17] 1% | [6]; at 11.0 µM 10% | [6]; at 33.0 µM 41% | [6]; [18] 8% | [7]; at 1.2 µM -2% | [7]; at 3.7 µM 2% | [7]; at 11.0 µM 11% | [8]; [17] 2% | [8]; [18] 33% | [9]; at 1.2 µM -5% | [9]; at 3.7 µM -11% | [9]; at 11.0 µM -4% | [9]; at 33.0 µM 53% | [10]; [17] 6% | [10]; [18] 15% | [11]; at 1.2 µM -3% | [11]; at 3.7 µM -10% | [11]; [17] -11% | [11]; at 11.0 µM -4% | [11]; at 33.0 µM 21% | [11]; [18] 10% | [12]; at 1.2 µM 1% | [12]; at 3.7 µM -1% | [12]; at 11.0 µM -2% | [12]; at 33.0 µM 60% | [13]; at 1.2 µM -1% | [13]; at 3.7 µM 2% | [13]; at 11.0 µM 5% | [13]; at 33.0 µM 66% | [14]; at 1.2 µM 0% | [14]; at 3.7 µM 3% | [14]; at 11.0 µM 10% | [14]; at 33.0 µM 62% | [15]; [17] -4% | [15]; [18] 56% | [16]; at 1.2 µM -1% | [16]; at 3.7 µM 4% | [16]; at 11.0 µM 21%
active: [1]; at 100.0 µM 98% | [2]; at 100.0 µM 94% | [4]; at 100.0 µM 98% | [5]; at 50.0 µM 92.7% | [5]; at 100.0 µM 97% | [6]; at 50.0 µM 91.2% | [6]; at 100.0 µM 98% | [7]; at 33.0 µM 75% | [7]; at 100.0 µM 99% | [8]; at 50.0 µM 92.1% | [9]; at 100.0 µM 98% | [10]; at 50.0 µM 95.8% | [11]; at 50.0 µM 90.9% | [11]; at 100.0 µM 95% | [12]; at 100.0 µM 98% | [13]; at 100.0 µM 96% | [14]; at 100.0 µM 97% | [15]; at 50.0 µM 96.2% | [16]; at 33.0 µM 76% | [16]; at 100.0 µM 98%

O=C(NO)c1coc2ccccc2c1=O
inactive: [1]; at 1.2 µM -1% | [1]; at 3.7 µM -4% | [1]; at 11.0 µM -2% | [1]; at 33.0 µM -2% | [1]; at 100.0 µM 9% | [2]; at 1.2 µM 4% | [2]; at 3.7 µM -3% | [2]; at 11.0 µM -3% | [2]; at 33.0 µM -3% | [2]; at 100.0 µM 0% | [3]; at 1.2 µM -2% | [3]; at 3.7 µM -6% | [3]; at 11.0 µM -3% | [3]; at 33.0 µM -5% | [3]; at 100.0 µM -1% | [4]; at 1.2 µM -2% | [4]; at 3.7 µM 2% | [4]; at 11.0 µM -14% | [4]; at 33.0 µM -5% | [4]; at 100.0 µM 9% | [5]; at 1.2 µM 5% | [5]; at 3.7 µM -5% | [5]; [17] -3% | [5]; at 11.0 µM 1% | [5]; at 33.0 µM 0% | [5]; [18] 24% | [5]; at 50.0 µM 31.1% | [5]; at 100.0 µM 15% | [6]; at 1.2 µM -3% | [6]; at 3.7 µM -5% | [6]; [17] 1% | [6]; at 11.0 µM -1% | [6]; at 33.0 µM -4% | [6]; [18] 10% | [6]; at 100.0 µM 0% | [7]; at 1.2 µM 0% | [7]; at 3.7 µM -1% | [7]; at 11.0 µM -1% | [7]; at 33.0 µM -2% | [7]; at 100.0 µM 1% | [8]; [17] 15% | [8]; [18] 13% | [8]; at 50.0 µM 62% | [9]; at 1.2 µM 1% | [9]; at 3.7 µM 2% | [9]; at 11.0 µM 4% | [9]; at 33.0 µM 8% | [9]; at 100.0 µM 8% | [10]; [17] -4% | [10]; [18] 16% | [10]; at 50.0 µM 19.8% | [11]; at 1.2 µM -6% | [11]; at 3.7 µM -5% | [11]; [17] 13% | [11]; at 11.0 µM -2% | [11]; at 33.0 µM -2% | [11]; [18] 61% | [11]; at 50.0 µM 13.7% | [11]; at 100.0 µM -5% | [12]; at 1.2 µM -2% | [12]; at 3.7 µM -4% | [12]; at 11.0 µM -3% | [12]; at 33.0 µM -3% | [12]; at 100.0 µM 4% | [13]; at 1.2 µM -1% | [13]; at 3.7 µM 0% | [13]; at 11.0 µM -1% | [13]; at 33.0 µM 1% | [13]; at 100.0 µM 11% | [14]; at 1.2 µM -1% | [14]; at 3.7 µM -3% | [14]; at 11.0 µM -2% | [14]; at 33.0 µM -2% | [14]; at 100.0 µM 6% | [15]; [17] 13% | [15]; [18] 10% | [15]; at 50.0 µM -7.15% | [16]; at 1.2 µM -2% | [16]; at 3.7 µM -3% | [16]; at 11.0 µM 2% | [16]; at 33.0 µM -4% | [16]; at 100.0 µM 25%
active: [6]; at 50.0 µM 86.1%
